This is part of a sample that, as a whole, favours compounds with a hit. Of some 83,000 tested, about 20% had one in any assay.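 Plates (96-well) were seeded with cells, treated with compound at one concentration, and incubated for 48 hours before percent growth was determined.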 A number with no mark means an inactive call. Activity calls are given as the source filed them. Rule for the calls: active = growth percent below 10; inactive = the rest.
What follows are molecules tested on RPMI-8226 leukemia (assay: NCI-60 one-dose screen, 48 h (100 = growth as untreated, 0 = no growth, -100 = all killed)). Settings: 10 µM unless noted.

Compound	growth
CCOC(=O)c1c(NC(=O)c2ccc(C(C)C)cc2)sc2c(CN(C)C)c(O)ccc12	-20% (active)
CCOC(=O)c1cnc2ccccc2c1Cl	114%
CCN(CC)c1nc(SCc2ccccc2Cl)ncc1C	93.5%
O=C1Nc2ccc(I)cc2C1=O	144%
O=S(=O)(NCCNc1nccc(-c2c(-c3cccc(F)c3)nc3occn23)n1)c1ccc(Br)cc1	62.3%
CC(C)c1ccc(COCc2cc(CN3CCCC3)c(O)c3ncccc23)cc1	-21.4% (active)
COc1ccc2cc(C(=O)c3coc4ccc(O)cc34)ccc2c1	91.5%
O=C(CI)NC1Oc2ccccc2-c2oc(=O)c(-c3ccccc3)cc21 (stereo not given)	-49.4% (active)
Cc1ccc(-n2c(=S)[nH]c3sc4c(c3c2=O)CCC(=O)C4)cc1	22.7%
C=CCn1c(SCC(=O)Nc2ccc(C(=O)/C=C/c3cc4cc(OC)ccc4nc3Cl)cc2)nnc1-c1ccc(Br)cc1	-19.8% (active)
COc1cccc(/C=C/C(=O)c2cc3c(N)c(C(=O)Nc4ccccc4)sc3nc2C)c1	-18.7% (active)
O=C1C(Cl)=C(Oc2ccccc2)C(=O)c2ccccc21	35.2%
CC(C)OC(=O)c1ccc2[nH]c(O)c(C(=Nc3ccc(N(C)C(=O)CN4CCN(C)CC4)cc3)c3ccccc3)c2c1	-28.9% (active)
N#CC1C=CN(CC(N)=O)c2ccc3cccnc3c21 (stereo not given)	90%
S=C(Nc1ccc(-c2nc(N3CCOCC3)c3cccn3n2)cc1)Nc1cccnc1	19%
Cc1cc2c(O)c(-c3cccc(Cl)c3)c3sc(=O)oc3c2cc1C	12.1%
COC(=O)[C@H]1CCCN1C[C@@H](O)CN1C(=O)/C(=C\c2cc(OC)c(OC)c(OC)c2)c2ccccc21	91.4%
CS(=O)(=O)Nc1cc(-c2ccc3ncnc(Nc4c(Cl)ccc5c4OCO5)c3c2)cnc1Cl	-19.7% (active)
COc1ccc(C(=S)N2CCN(c3ccccc3Cl)CC2)cc1OC	117%
CC(C)N1CN2C(=S)NC3C2N(C1)C(=S)N3C (stereo not given)	91.7%

Compound	growth
O=C(c1ccc(-c2nc(CSc3nc4ccccc4s3)no2)cc1)N1CCSCC1	47.2%
O=Nc1c(-c2c(O)[nH]c3ncccc23)[nH]c2ccccc12	69.5%
O=C(CSc1nnc2n1S(=O)(=O)c1ccccc1N2c1ccccc1)Nc1nc2ccc(F)cc2s1	76.5%
O=C1/C(=C/c2ccccc2Br)COc2ccc(O)c(O)c21	1.07% (active)
CCOC(=O)C(=Cc1cccc(Br)c1)C(=O)OCC	12.9%
COC(C(=O)[C@@H](O)[C@@H](C)O)[C@@H]1Cc2cc3cc(O[C@H]4C[C@@H](O[C@H]5C[C@@H](O)[C@H](O)C(C)O5)[C@H](O)C(C)O4)cc(O)c3c(O)c2C(=O)[C@H]1O[C@H]1C[C@@H](O[C@H]2C[C@@H](O[C@H]3C[C@@H](OC)[C@H](O)C(C)O3)[C@@H](O)C(C)O2)[C@H](O)C(C)O1 (stereo not given in full)	50%
Cc1ccc(-c2cc(-c3ccc(Cl)cc3)nc(NC(=O)c3cccnc3)n2)cc1	86.3%
Fc1cccc(CNc2c3ccccc3nc3ccccc23)c1F	52.9%
CN(C)CC(=O)Nc1ccc2ncnc(Nc3ccc(Oc4cccc(C(F)(F)F)c4)c(Cl)c3)c2c1	31.2%
Cc1cc(N)c2cc(NC(=O)/C=C\c3ccccc3Cl)ccc2n1	-70.9% (active)
N#CC1=C(N)Oc2c(sc3c(F)cccc23)C1c1ccc(F)cc1 (stereo not given)	18.1%
C/C(=C(/c1ccc(Cl)cc1)c1ccc(OCCN2CCCC2)cc1)c1ccc(Cl)cc1	57.8%
COC(=O)c1ccc2c(c1)C(=O)c1c-2n(CCCN)c(=O)c2cc([N+](=O)[O-])ccc12	-40.4% (active)
CS(=O)(=O)C1=CN(CCO)C(=O)N2CCCN=C12	119%
O=C1Nc2ccccc2[C@]12CC(c1ccccc1)=NN2	39%
O=C(Cn1c(=O)sc2nc3ccccc3nc21)Nc1ncc(Cc2cccc(Cl)c2Cl)s1	97.5%
O=C(N/N=C/c1ccc(F)cc1)c1ccc(C(F)(F)F)nc1Nc1cccc(C(F)(F)F)c1	-49.8% (active)
COC(=O)[C@]1(C)CCC[C@]2(C)[C@H]3C[C@H]4C(C(C)C)=C[C@]3(CC[C@H]21)[C@H]1[C@@H]4[C@@H](OCCC#N)CC[C@@H]1OCCC#N	-16.1% (active)
CN(C)c1ccc(Nc2cc(-c3cccc(OC(F)(F)F)c3)nc3ccc(N4CCCC4)cc23)cc1	-33% (active)
CCn1c(=S)sc2c(Nc3ccc(F)cc3)nc(-c3cccnc3)nc21	88%

These molecules were tested on OVCAR-8 ovarian in the same assay as above. Settings: 10 µM unless noted.

Compound	growth
CCOC(=O)c1c(NC(=O)c2ccc(C(C)C)cc2)sc2c(CN(C)C)c(O)ccc12	89.1%
CCOC(=O)c1cnc2ccccc2c1Cl	99.6%
CCN(CC)c1nc(SCc2ccccc2Cl)ncc1C	104%
O=C1Nc2ccc(I)cc2C1=O	90.7%
O=S(=O)(NCCNc1nccc(-c2c(-c3cccc(F)c3)nc3occn23)n1)c1ccc(Br)cc1	80.2%
CC(C)c1ccc(COCc2cc(CN3CCCC3)c(O)c3ncccc23)cc1	-10.8% (active)
COc1ccc2cc(C(=O)c3coc4ccc(O)cc34)ccc2c1	106%
O=C(CI)NC1Oc2ccccc2-c2oc(=O)c(-c3ccccc3)cc21 (stereo not given)	-27.9% (active)
Cc1ccc(-n2c(=S)[nH]c3sc4c(c3c2=O)CCC(=O)C4)cc1	50.2%
C=CCn1c(SCC(=O)Nc2ccc(C(=O)/C=C/c3cc4cc(OC)ccc4nc3Cl)cc2)nnc1-c1ccc(Br)cc1	79.8%
COc1cccc(/C=C/C(=O)c2cc3c(N)c(C(=O)Nc4ccccc4)sc3nc2C)c1	3.31% (active)
O=C1C(Cl)=C(Oc2ccccc2)C(=O)c2ccccc21	85%
CC(C)OC(=O)c1ccc2[nH]c(O)c(C(=Nc3ccc(N(C)C(=O)CN4CCN(C)CC4)cc3)c3ccccc3)c2c1	-37.4% (active)
N#CC1C=CN(CC(N)=O)c2ccc3cccnc3c21 (stereo not given)	98.1%
S=C(Nc1ccc(-c2nc(N3CCOCC3)c3cccn3n2)cc1)Nc1cccnc1	14.8%
Cc1cc2c(O)c(-c3cccc(Cl)c3)c3sc(=O)oc3c2cc1C	41.9%
COC(=O)[C@H]1CCCN1C[C@@H](O)CN1C(=O)/C(=C\c2cc(OC)c(OC)c(OC)c2)c2ccccc21	92.1%
CS(=O)(=O)Nc1cc(-c2ccc3ncnc(Nc4c(Cl)ccc5c4OCO5)c3c2)cnc1Cl	8.87% (active)
COc1ccc(C(=S)N2CCN(c3ccccc3Cl)CC2)cc1OC	105%
CC(C)N1CN2C(=S)NC3C2N(C1)C(=S)N3C (stereo not given)	102%

Compound	growth
O=C(c1ccc(-c2nc(CSc3nc4ccccc4s3)no2)cc1)N1CCSCC1	43%
O=Nc1c(-c2c(O)[nH]c3ncccc23)[nH]c2ccccc12	79.6%
O=C(CSc1nnc2n1S(=O)(=O)c1ccccc1N2c1ccccc1)Nc1nc2ccc(F)cc2s1	84.9%
O=C1/C(=C/c2ccccc2Br)COc2ccc(O)c(O)c21	9.72% (active)
CCOC(=O)C(=Cc1cccc(Br)c1)C(=O)OCC	29.5%
COC(C(=O)[C@@H](O)[C@@H](C)O)[C@@H]1Cc2cc3cc(O[C@H]4C[C@@H](O[C@H]5C[C@@H](O)[C@H](O)C(C)O5)[C@H](O)C(C)O4)cc(O)c3c(O)c2C(=O)[C@H]1O[C@H]1C[C@@H](O[C@H]2C[C@@H](O[C@H]3C[C@@H](OC)[C@H](O)C(C)O3)[C@@H](O)C(C)O2)[C@H](O)C(C)O1 (stereo not given in full)	42.4%
Cc1ccc(-c2cc(-c3ccc(Cl)cc3)nc(NC(=O)c3cccnc3)n2)cc1	103%
Fc1cccc(CNc2c3ccccc3nc3ccccc23)c1F	50.8%
CN(C)CC(=O)Nc1ccc2ncnc(Nc3ccc(Oc4cccc(C(F)(F)F)c4)c(Cl)c3)c2c1	55.5%
Cc1cc(N)c2cc(NC(=O)/C=C\c3ccccc3Cl)ccc2n1	-41.9% (active)
N#CC1=C(N)Oc2c(sc3c(F)cccc23)C1c1ccc(F)cc1 (stereo not given)	21.4%
C/C(=C(/c1ccc(Cl)cc1)c1ccc(OCCN2CCCC2)cc1)c1ccc(Cl)cc1	88.8%
COC(=O)c1ccc2c(c1)C(=O)c1c-2n(CCCN)c(=O)c2cc([N+](=O)[O-])ccc12	-65.3% (active)
CS(=O)(=O)C1=CN(CCO)C(=O)N2CCCN=C12	108%
O=C1Nc2ccccc2[C@]12CC(c1ccccc1)=NN2	65.8%
O=C(Cn1c(=O)sc2nc3ccccc3nc21)Nc1ncc(Cc2cccc(Cl)c2Cl)s1	97%
O=C(N/N=C/c1ccc(F)cc1)c1ccc(C(F)(F)F)nc1Nc1cccc(C(F)(F)F)c1	9.33% (active)
COC(=O)[C@]1(C)CCC[C@]2(C)[C@H]3C[C@H]4C(C(C)C)=C[C@]3(CC[C@H]21)[C@H]1[C@@H]4[C@@H](OCCC#N)CC[C@@H]1OCCC#N	51.5%
CN(C)c1ccc(Nc2cc(-c3cccc(OC(F)(F)F)c3)nc3ccc(N4CCCC4)cc23)cc1	-26.6% (active)
CCn1c(=S)sc2c(Nc3ccc(F)cc3)nc(-c3cccnc3)nc21	43.7%

Reference: PubChem BioAssay (NCI)
